The values that follow come from PubChem BioAssay (Tox21).

The nature of test [1]: qHTS assay to identify small molecule antagonists of the retinoid acid receptor (RAR) signaling pathway - cell viability counter screen (AID 1159551). Further: nearly all actives have a fitted effect of over 35% in size. In outline: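 ATP-based viability, C3RL4 cells, 6 h at 37 C with 1 uM final retinol co-added after compound; luminescence read 30 min post CellTiter-Glo, RT.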
The nature of test [2]: qHTS assay to identify small molecule antagonists of the retinoic acid receptor (RAR) signaling pathway (AID 1159552; further: nearly all actives have a fitted effect of over 50% in size; further: potency means the concentration at half of the fitted maximal effect). The gist of the method: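 Antagonism of retinol-induced RARE reporter activity was measured in C3RL4 cells. Exposure to compounds and 1 uM final retinol lasted 6 hr at 37 C, with luminescence as endpoint.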
The nature of test [3]: qHTS assay to identify small molecule agonists of the retinoic acid receptor (RAR) signaling pathway (AID 1159553). In outline: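 Quantitative high-throughput format: the Tox21 10K library was tested on C3RL4 RARE-luciferase cells for 6 hr at 37 C and 5% CO2, with luminescence measured after a 30 min room-temperature reagent step.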
Test [4] is described as follows: qHTS assay to identify small molecule antagonists of the estrogen related receptor (ERR) signaling pathway from Tox21 library - cell viability counter screen (AID 1224834). Further: nearly all actives have a fitted effect of over 30% in size. Further: potency means the concentration at half of the fitted maximal effect. In outline: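 Compounds in DMSO were pinned onto ERR cells that had been incubated for 6 h, and the plates were held at 37 C for 17.5 h. CellTiter-Fluor reagent was then added and fluorescence was measured after 30 min.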
In general terms: In qHTS, concentration-response curves come from the screen itself.

Test [5] addresses Luciferin 4-monooxygenase (Photinus pyralis) (UniProt P08659). In words: qHTS assay to identify small molecule inhibitors of firefly luciferase (AID 1224835). Further: series mostly up to about 120 µM; nearly all actives have a fitted effect of over 25% in size. The gist of the method:
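Inhibition of purified Photinus luciferase is measured by luminescence. Substrate levels (D-luciferin, ATP) sit at their KM values. Each compound is tested in a concentration series.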

Test [6] is described as follows: qHTS assay to identify small molecule agonists of the constitutive androstane receptor (CAR) signaling pathway - cell viability counter screen (AID 1224836). Further: nearly all actives have a fitted effect of over 45% in size. Further: potency means the concentration at half of the fitted maximal effect. In outline:
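Double-stable HepG2 hepatoma cells (hCAR plus CYP2B6-2.2kb) are treated for 23 h at 37 C with test compounds in 15-point concentration series. PK11195 at 0.75 uM final is co-added. Cell viability is quantified by CellTiter-Fluor.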

Test [7] is described as follows: qHTS assay to identify small molecule antagonists of the constitutive androstane receptor (CAR) signaling pathway - cell viability counter screen (AID 1224837). Further: nearly all actives have a fitted effect of over 45% in size. Further: potency means the concentration at half of the fitted maximal effect. The gist of the method:
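Cells are seeded, rested 4 hr at 37 C/5% CO2, dosed with compound (15-point series) and 50 nM CITCO, incubated a further 23 hr, and then CellTiter-Fluor reagent is added before fluorescence is read. The line is HepG2 with stable hCAR and CYP2B6-2.2kb.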

The target of test [8] is Nuclear receptor subfamily 1 group I member 3 (Homo sapiens) (UniProt Q14994). In words: qHTS assay to identify small molecule antagonists of the constitutive androstane receptor (CAR) signaling pathway (AID 1224838).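 Further: HepG2 cells stably expressing hCAR with CYP2B6 luciferase reporter stimulated by CITCO; nearly all actives have a fitted effect of over 40% in size.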 Further: potency means the concentration at half of the fitted maximal effect. The gist of the method:
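Luminescence from a CYP2B6-2.2kb promoter reporter in hCAR-expressing HepG2 cells reflects CAR signaling. Cells received compounds at 15 concentrations and 50 nM CITCO (final), then incubated 24 h at 37 C/5% CO2.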

Test [9] shares this target. The test can be described thus: qHTS assay to identify small molecule agonists of the constitutive androstane receptor (CAR) signaling pathway (AID 1224839). Further: nearly all actives have a fitted effect of over 15% in size. Further: potency means the concentration at half of the fitted maximal effect. The gist of the method: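 Readout: firefly luciferase luminescence via ONE-Glo. System: HepG2 double-stable for hCAR and CYP2B6-2.2kb. Conditions: 15-point compound titration, PK11195 at 0.75 uM final, 24 h incubation.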

A short description of test [10]: qHTS assay to identify small molecule antagonists of the estrogen related receptor signaling pathway with the pleiotropic PPARgamma coactivator (PGC) from Tox21 10K library - cell viability counter screen (AID 1224840; active means well fitted cell-killing curve with a large enough effect in the repeat runs, not every such curve was filed as active; further: nearly all actives have a fitted effect of over 40% in size; further: potency means the concentration at half of the fitted maximal effect). In outline: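 Cell viability is measured by CellTiter-Fluor fluorescence in PGC/ERR cells that receive compounds after a 6-hour attachment period and are then incubated 17.5 hours at 37 C.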

Test [11] is described as follows: qHTS assay to identify small molecule antagonists of the estrogen related receptor signaling pathway with the pleiotropic PPARgamma coactivator (PGC) from Tox21 10K library (AID 1224841; call rule not given here; further: actives are mostly falling curves and most rising ones were filed inactive; nearly all actives have a fitted effect of over 50% in size; further: potency means the concentration at half of the fitted maximal effect). The gist of the method:
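Cells stably carrying the PGC/ERR reporter, seeded at 2,000 per well, received pin-transferred compounds 6 h post-plating. Exposure lasted 18 h at 37 C. Signal: One-Glo luminescence.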

The nature of test [12]: qHTS assay to identify small molecule agonists of the RXR signaling pathway - cell viability counter screen (AID 1159529). Further: nearly all actives have a fitted effect of over 50% in size. Further: potency means the concentration at half of the fitted maximal effect. The gist of the method:
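Counter screen: CellTiter-Glo luminescence. Cells: RXR-alpha-UAS-bla HEK 293T. Medium: 2% charcoal-stripped FBS. Treatment: 16 h, 37 C. Reagent incubation: 30 min, RT.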

The nature of test [13]: qHTS assay to identify small molecule agonists of the estrogen related receptor signaling pathway with the pleiotropic PPARgamma coactivator (PGC) from Tox21 10K library (AID 1224842). Further: nearly all actives have a fitted effect of over 15% in size. Further: potency means the concentration at half of the fitted maximal effect. The gist of the method:
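Luminescence from One-Glo (30 min, room temperature) measured after PGC/ERR cells had 18 h at 37 C with pinned compound (23 nL in DMSO). Cells had been seeded at 2,000 per well and pre-incubated 6 h.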

Test [14] concerns the target Thyrotropin receptor (Homo sapiens) (UniProt P16473). The test can be described thus: qHTS assay to identify small molecule agonists of the thyroid stimulating hormone receptor (TSHR) signaling pathway (AID 1224843; calls by dose curve; further: nearly all actives have a fitted effect of over 45% in size; further: potency means the concentration at half of the fitted maximal effect). In outline: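 Agonist activity read as cAMP rise via d2/cryptate HTRF competition, 1 h room-temperature detection, in HEK293 cells expressing TSHR. Fifteen-point titrations, each run in triplicate, with a 30 min room-temperature incubation beforehand.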

“And” between values parts separate entries of the source, which are not always exact repeats. Equal entries are not always repeated. Inconclusive results are not listed. The source made the active and inactive calls. Unless noted, the call rests on the fitted dose curve; in most records, active means well fitted curve in the direction sought with a large enough effect in the repeat runs; inconclusive means weak or mixed curves; inactive means no such curve, though single readings can be large; an effect the other way counts as inactive or inconclusive.

Chain of Luciferin 4-monooxygenase (Photinus pyralis) (P08659 whole entry, looked up): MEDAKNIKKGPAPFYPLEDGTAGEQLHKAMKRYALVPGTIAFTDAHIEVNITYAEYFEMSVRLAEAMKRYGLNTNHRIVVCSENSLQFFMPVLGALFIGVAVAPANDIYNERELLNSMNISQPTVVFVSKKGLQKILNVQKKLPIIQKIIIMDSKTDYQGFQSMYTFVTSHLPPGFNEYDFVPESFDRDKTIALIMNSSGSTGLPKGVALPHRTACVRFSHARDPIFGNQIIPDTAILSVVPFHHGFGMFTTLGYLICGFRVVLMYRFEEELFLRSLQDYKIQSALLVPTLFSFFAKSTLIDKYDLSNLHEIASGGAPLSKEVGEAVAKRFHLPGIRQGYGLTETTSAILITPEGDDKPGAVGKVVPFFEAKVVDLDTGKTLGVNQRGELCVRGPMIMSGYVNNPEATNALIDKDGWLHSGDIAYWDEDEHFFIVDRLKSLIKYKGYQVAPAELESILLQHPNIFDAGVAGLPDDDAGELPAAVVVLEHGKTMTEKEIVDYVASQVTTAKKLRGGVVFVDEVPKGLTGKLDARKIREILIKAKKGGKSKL
Chain of Nuclear receptor subfamily 1 group I member 3 (Homo sapiens) (Q14994 whole entry, looked up): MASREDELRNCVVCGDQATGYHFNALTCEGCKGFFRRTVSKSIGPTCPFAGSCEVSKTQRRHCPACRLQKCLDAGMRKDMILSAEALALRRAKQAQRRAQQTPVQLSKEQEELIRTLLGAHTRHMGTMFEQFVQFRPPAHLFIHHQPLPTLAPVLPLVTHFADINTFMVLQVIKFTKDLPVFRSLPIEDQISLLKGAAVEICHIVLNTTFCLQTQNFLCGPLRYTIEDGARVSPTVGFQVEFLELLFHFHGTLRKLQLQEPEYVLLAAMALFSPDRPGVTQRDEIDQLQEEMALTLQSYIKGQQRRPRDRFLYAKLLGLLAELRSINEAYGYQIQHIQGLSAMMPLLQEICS
Chain of Thyrotropin receptor (Homo sapiens) (P16473 whole entry, looked up): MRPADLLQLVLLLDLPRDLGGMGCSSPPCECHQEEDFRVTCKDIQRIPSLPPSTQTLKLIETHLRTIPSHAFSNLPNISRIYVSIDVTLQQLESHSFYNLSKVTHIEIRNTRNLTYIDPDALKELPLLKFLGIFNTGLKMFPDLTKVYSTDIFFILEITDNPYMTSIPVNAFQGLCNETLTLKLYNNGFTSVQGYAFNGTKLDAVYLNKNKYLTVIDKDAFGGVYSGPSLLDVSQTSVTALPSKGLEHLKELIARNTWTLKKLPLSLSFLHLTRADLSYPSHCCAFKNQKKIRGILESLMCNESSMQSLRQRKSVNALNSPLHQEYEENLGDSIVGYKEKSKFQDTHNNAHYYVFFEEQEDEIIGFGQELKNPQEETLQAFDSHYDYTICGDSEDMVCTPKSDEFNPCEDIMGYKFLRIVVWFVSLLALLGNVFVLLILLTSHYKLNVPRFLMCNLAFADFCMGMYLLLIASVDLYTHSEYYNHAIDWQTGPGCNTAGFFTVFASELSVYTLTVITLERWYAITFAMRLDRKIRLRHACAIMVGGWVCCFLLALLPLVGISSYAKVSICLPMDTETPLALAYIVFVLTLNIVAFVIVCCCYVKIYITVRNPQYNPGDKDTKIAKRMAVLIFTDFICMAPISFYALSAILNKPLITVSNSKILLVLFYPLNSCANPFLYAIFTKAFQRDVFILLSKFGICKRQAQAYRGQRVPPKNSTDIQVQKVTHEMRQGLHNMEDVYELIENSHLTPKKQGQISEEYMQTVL

For `FC(F)(F)c1cccc(C2=CCN(CCc3ccc4ccccc4c3)CC2)c1`, the Potency entry in test [1], in test [2], in test [3], in test [4], in test [5] and in test [6] was “inactive” in each case. In addition, the Potency result in test [7], in test [8], in test [9], in [10] and in [11] was “inactive” each time.

Turning to `CCOC(=O)OC1=C(c2cc(C)ccc2C)C(=O)NC12CCC(OC)CC2` (configuration not stated), the Potency result in [1], in test [3], in [4], in test [5], in [7] and in [8] was “inactive” each time. Moreover, the Potency entry in test [9] and in [10] was “inactive” throughout. In addition, in test [2], the Potency was 43.2 µM (active).

As for `C=CC(=O)OCCCCOC(=O)C=C`, the Potency entry in test [12], in [5], in [9] and in test [11] was “inactive” in each case. Besides, the Potency in [4] is 54.5 µM (active); in test [7], 61.1 µM (active); in [10] it was 48.6 µM (active).

On to `O=C(Nc1ccc2[nH]ccc2c1)c1cc2cc(F)ccc2n1Cc1cccc(F)c1`, for which the Potency result in test [1], in test [3], in test [5], in test [6] and in [11] was “inactive” throughout. For the same compound, the Potency is 68.6 µM (active) in test [2]; 61.1 µM (active) in test [4]; 61.1 µM (active) in test [7]; 27.3 µM (active) in test [9]; 2.73 µM (active) in [13].

Turning to `CN(C)C(=S)S`, the Potency in test [12] is 1.22 µM (active) and 43.6 µM (active); in test [4], 9.89 µM (active) and 3.83 µM (active) and 13.7 µM (active); in test [6], 19.7 µM (active) and 6.81 µM (active) and 27.3 µM (active); in [7], 27.9 µM (active) and 7.64 µM (active) and 27.3 µM (active).

As for `O=C(CCl)Nc1ccccc1`, the Potency entry in [12], in test [5], in test [9] and in test [14] was “inactive” throughout. In addition, the Potency in [4] was 30.6 µM (active); in [7], 48.6 µM (active); in test [8] it was 54.5 µM (active); in [10], 24.3 µM (active); in test [11], 8.63 µM (active).

Take `O=C(CBr)c1ccc(O)cc1`: the Potency result in [12], in [7], in [11] and in [13] was “inactive” each time. For the same compound, the Potency in test [2] was 54.5 µM (active).

Turning to `Oc1ccc(C2(c3ccc(O)cc3)c3ccccc3-c3ccccc32)cc1`, the Potency was 38.9 µM (active) in [12]; 68.6 µM (active) in test [4]; 61.1 µM (active) in test [7]; 61.1 µM (active) in test [10]; 54.5 µM (active) in [14]. The Potency entry in test [5] and in test [13] was “inactive” each time.
